Screening data as filed in PubChem.
Many of the other results were omitted from the sample, so hits are more common in it than they were.
PI5P4Ka inh = PI5P4K alpha (human) kinase inhibition; P48426; PI5P4Kalpha enzyme, ADP-Glo luminescence, 60 min; active compounds read low; max response, %; 330,000 tested, 1.2% active; active = max response of -50% or lower; inconclusive = between -30% and -50%; inactive = -30% or higher; also: value at the top dose of about 77 µM
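Enzyme plus substrate dispensed, test compounds pinned in, then ATP (5 microM final) added. After 60 min at RT, ADP-Glo reagent 1 for 45 min and reagent 2 for 30 min preceded luminescence imaging.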
Pin1 inh = human Pin1 inhibition | Q13526 | Pin1 FP peptide displacement, HiFluor488, 10 min | Potency, µM (series often up to 115 µM), for inactives: at the highest dose activity, negative = inhibition, usual class: inhibitors | 390,000 tested, 0.009% active | AID 504891; active = well fitted inhibition curve with a large enough effect in the polarisation, with a control signal flat, not every such curve was filed as active; inconclusive = small, poorly fitted or top-dose-only effect, or effect the other way, or a change in a side signal; inactive = no such curve, though single readings can be large or run the other way; the % refers to the polarisation; also: potency is read from the fitted curve at half-maximal effect
Target sequence (Q13526 whole entry, looked up): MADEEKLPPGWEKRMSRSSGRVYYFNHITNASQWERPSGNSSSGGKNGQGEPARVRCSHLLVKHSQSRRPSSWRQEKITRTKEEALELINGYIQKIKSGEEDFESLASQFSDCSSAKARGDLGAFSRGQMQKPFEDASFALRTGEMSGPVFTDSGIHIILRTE
PI4K2A inh = blocks human PI4K2A kinase activity. activity change, negative = inhibition, % at 76.9 µM. purified PI4K2A, ADP-Glo luminescence, 1 h; active compounds read low. AID 1346378. 420,000 tested, 0.13% active; in the data active = activity change below about -50%; inconclusive = mostly about -30% to -49%;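 also: -100% = wells without enzyme as full effect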
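PI4K2A activity was measured by ADP-Glo luminescence: enzyme (4 ug/mL stock) and phosphatidylinositol (1.2 mM stock) in Tris pH 7.5/MgCl2/EGTA/Triton X-100 buffer were reacted with ATP (300 microM stock) for one hour at ambient temperature.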
Tb PFK inh = blocks T. brucei phosphofructokinase. O15648. T. brucei PFK, ADP-Glo luminescence. Potency, µM (series often up to 57.5 µM), without a hit: at the top dose activity, negative = inhibition, most hits filed as inhibitors. 330,000 tested, 0.17% active. AID 485367;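 also: potency is read from the fitted curve at half-maximal effect; 0% = uninhibited 1x PFK enzyme wells and -100% = no-enzyme wells; nearly all actives have a fitted effect of over 60% in size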
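In TEA buffer at pH 8.0 with 5 mM MgCl2, enzyme (1.25 nM) converted F6P (0.5 mM) and ATP (0.1 mM) for 45 min at room temperature. ADP product was read by luciferase luminescence.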
Tb PGK inh = T. brucei PGK inhibition | 380,000 tested, 0.043% active | PGK/GAPDH coupled, Kinase-Glo luminescence, 60 min | P07378 | AID 602233 | Potency, µM (top dose mostly 57.5 µM), without a hit: at the top dose activity change, negative = inhibition, hits mostly inhibitors; also: potency is read from the fitted curve at half-maximal effect; nearly all actives have a fitted effect of over 60% in size
Target sequence (P07378 whole entry, looked up): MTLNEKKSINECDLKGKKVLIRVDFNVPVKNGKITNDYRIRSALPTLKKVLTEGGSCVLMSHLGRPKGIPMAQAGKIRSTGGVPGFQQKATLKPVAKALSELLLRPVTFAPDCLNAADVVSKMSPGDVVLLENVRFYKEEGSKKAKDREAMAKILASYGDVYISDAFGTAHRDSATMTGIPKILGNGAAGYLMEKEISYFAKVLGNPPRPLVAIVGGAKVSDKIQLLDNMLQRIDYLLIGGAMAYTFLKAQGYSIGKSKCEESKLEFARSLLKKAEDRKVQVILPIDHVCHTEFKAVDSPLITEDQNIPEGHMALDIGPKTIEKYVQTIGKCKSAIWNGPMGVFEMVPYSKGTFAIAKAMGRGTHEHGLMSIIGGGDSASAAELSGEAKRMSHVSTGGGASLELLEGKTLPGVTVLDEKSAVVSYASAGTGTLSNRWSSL
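Luminescent ATP detection (Kinase-Glo Plus) follows a 60-minute room-temperature incubation, with wells lacking PGK as controls. Buffer: 100 mM TEA (pH 7.6), 5 mM MgCl2, 0.01% Tween-20. Coupling enzyme GAPDH (100 nM final) supplies unstable 1,3-BPG in-well.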
An asterisk follows results filed as active; i = inactive; ? = inconclusive; . = not tested or not shown. Unless noted, calls follow the shape of the dose curve; as a rule, active = well fitted curve in the direction sought with a large enough effect; inconclusive = small, poorly fitted or top-dose-only effect, or another doubt; inactive = no such curve, though single readings can be large; an effect the other way counts as inactive or inconclusive. Unless noted, % is scaled to controls: 0 for no effect and ±100 for the full control effect.

SMILES | PI5P4Ka inh | Pin1 inh | PI4K2A inh | Tb PFK inh | Tb PGK inh
CC(=O)Nc1ccc(-c2nc(C)c(C(C)=O)n2O)cc1 | . | 10.4% | -5.0 | -3.2% | -4.1%
Cc1cccc(OCC(=O)N/N=C/C=C/c2ccco2)c1 | -76.0* | 1.4% | -27.1 | -18.9% | i
O=C(O)c1ccc(NC2=C/C(=N/S(=O)(=O)c3cccs3)c3ccccc3C2=O)cc1 | ? | . | -52.0* | . | ?
S=c1[nH]c(-c2ccccc2)cs1 | -70.0* | -17.3% | -1.9 | -13.8% | 4.2%
CN=C1S/C(=C\c2ccc(O)c(Br)c2)C(=O)N1C | -78.7* | 8.8% | -19.7 | 5.4% | -16.4%
Cn1nnnc1SCC1=C(C(=O)O)N2C(=O)[C@@H](NC(=O)[C@H](O)c3ccccc3)[C@H]2SC1 | ? | 3.16µM* | -12.8 | 2.9% | ?
C=CCn1c(SCc2ccc3c(c2)OCO3)nc2scc(-c3ccco3)c2c1=O | -62.5* | 44.3% | -15.0 | -0.2% | -1.0%
NC1=C(Br)C(=O)c2ncccc2C1=O | -0.7 | -1.9% | ? | . | -3.3%
CC(=O)Oc1ccc(N(C(C)=O)S(=O)(=O)c2ccccc2)c2ccccc12 | 2.9 | . | -1.6 | . | 1.3%
COc1ccc(CCN2C(=O)CC(Cc3ccc(C)cc3)C2=O)cc1OC (stereo unspecified) | -68.7* | -0.9% | 2.3 | -0.3% | 17.6%
Cc1ccccc1C(=O)OC(C)C(=O)NCc1ccc2c(c1)OCO2 (stereo unspecified) | 1.7 | 0.2% | -3.0 | -2.7% | 4.7%
CNS(=O)(=O)c1cccc(C(=O)OCC(=O)c2ccc(S(=O)(=O)N3CCCCC3)cc2)c1 | -55.6* | 13.8% | -7.3 | 2.4% | 1.9%
CCNC(=S)N(Cc1ccco1)Cc1cc2cc3c(cc2[nH]c1=O)OCCO3 | 0.8 | 3.7% | -0.9 | 0.0% | -12.2%
CCOP(=O)(OCC)C(Nc1cccc([N+](=O)[O-])c1)c1ccc(N(C)C)cc1 (stereo unspecified) | 8.2 | ? | -0.7 | -13.0% | 2.8%
Cc1ccc(/C=N/n2c(-c3ccncc3)n[nH]c2=S)cc1 | -24.6 | 3.2% | -1.0 | -3.2% | 3.5%
Cc1ccc(S(=O)(=O)Nc2cc3c4c(c2)C(C)C(=O)N4CCC3)cc1 (stereo unspecified) | -0.6 | ? | -5.1 | 6.9% | -5.8%
CCN1CCN(c2ccc(S(=O)(=O)N3CCCCC3)cc2NC(=O)/C=C/c2ccc(OC)c(OC)c2)CC1 | -3.6 | -1.3% | -1.5 | 12.4% | -8.9%
CC(=O)c1c(C)oc2ccc(NS(=O)(=O)c3ccc(O)c(C(=O)O)c3)cc12 | -20.7 | -20.2% | -21.3 | 3.0% | -13.0%
COc1ccc(-c2cc3nc(C)cc(-c4ccc(OC)cc4)n3n2)cc1 | 15.9 | 11.8% | -1.4 | -4.9% | 4.9%
CN=C(c1ccco1)n1c(=S)nc(-c2ccco2)n(C)c1=S | -68.2* | ? | -7.6 | 0.4% | -6.3%
CCS(=O)(=O)C1=NN2C(=N)/C(=C\c3ccc(OC(=O)c4ccco4)c(OC)c3)C(=O)N=C2S1 | -56.6* | 19.1% | -8.6 | -16.4% | 7.1%
COc1ccc(C(c2c(NC(=O)c3ccccc3)sc(C)c2C)N2CCN(CCO)CC2)cc1 (stereo unspecified) | 0.7 | 3.4% | 4.0 | 0.3% | -4.2%
Cc1ccc(NC(=O)c2cc(N3C(=O)C=CC3=O)ccc2N2CCOCC2)cc1 | -62.5* | 10.0% | 0.8 | ? | 9.7%
CCOC1=C/C(=C/c2c(N)n3nc(-c4ccccc4)sc3nc2=O)C=CC1=O | -83.4* | ? | 1.8 | 0.0% | 2.1%
CC(=NO)c1ccc2c(c1)Cc1cc([N+](=O)[O-])ccc1-2 | -69.7* | ? | -1.9 | . | 10.5%
SMILES | PI5P4Ka inh | Pin1 inh | PI4K2A inh | Tb PFK inh | Tb PGK inh
COc1ccccc1/C=c1\sc2nc(-c3ccco3)nn2c1=O | -69.2* | ? | 89.3 | ? | ?
Cc1ccc(C=C2C(=O)c3ccccc3C2=O)s1 | -15.3 | 44.3% | -53.1* | -20.1% | ?
COc1ccccc1N=Cc1c(C)[nH]n(-c2ccc(C)cc2C)c1=O | -0.3 | -0.9% | 3.4 | 2.4% | -13.4%
CC(=O)c1ccc2noc(-c3ccccc3)c2c1 | -3.2 | 2.2% | -1.9 | -0.2% | -4.7%
CN=c1scc(-c2cccs2)n1/N=C/c1ccccc1O | 10.3 | 37.4% | -20.5 | -0.7% | -8.0%
COc1cc(/C=C2\C(=N)N3N=CSC3=NC2=O)cc(Br)c1OC(=O)c1ccco1 | -80.9* | 34.0% | -2.4 | 3.1% | .
CCCC(=O)NC(c1ccccc1Cl)c1ccc2cccnc2c1O (stereo unspecified) | -2.1 | 2.7% | -1.4 | -0.3% | -0.2%
COC/C=C/C1=CC2=CC(=O)C(C)(OC(=O)c3cnc4ccccc4n3)C(=O)C2=CN1c1ccc(CO)cc1 (stereo unspecified) | . | . | . | 4.78µM* | .
O=C(/C=C/c1ccco1)NCC(=O)N/N=C/c1ccc([N+](=O)[O-])cc1 | -60.5* | ? | ? | -1.8% | .
O=C(COC(=O)/C=C/c1ccc(Cl)cc1Cl)Nc1cccc(S(=O)(=O)NC2=NCCC2)c1 | -75.0* | . | -4.1 | . | 0.9%
O=C1[C@H]2CCC=C[C@H]2[C@H](c2cccc(Br)c2)N1Cc1ccccc1 | -53.3* | 2.3% | 0.5 | -0.2% | -8.9%
CCC(=O)Nc1ccc(Cl)c(NC(=O)c2cccc(OC)c2)c1 | 3.8 | 0.2% | 1.1 | 1.9% | -1.1%
c1c2c(cc3sc(N4CCOCC4)nc13)OCCO2 | . | 0.3% | -50.7* | -22.5% | ?
CC(C)(C)OC(=O)N1CCN(c2ccc(NC(=O)c3ccco3)cc2)CC1 | -7.7 | -1.2% | 4.8 | 2.0% | 5.3%
CCOC(=O)C1=C(C)N(CCCC(=O)O)C(=O)NC1c1ccccc1OS(=O)(=O)c1ccc(C)cc1 (stereo unspecified) | -85.2* | -10.7% | 1.8 | -4.7% | i
Cc1[nH]n(-c2ccccc2)c(=O)c1C(c1ccc(C(=O)O)cc1)c1c(C)[nH]n(-c2ccccc2)c1=O | -5.9 | ? | -20.2 | 19.5% | -3.2%
COc1cccc2c1C1(O)C2CCCCCCCCCC12OCCCO2 (stereo unspecified) | -5.3 | 9.9% | 4.7 | . | -0.7%
CC1Cc2ccccc2N1C(=O)CN1CCN(S(=O)(=O)c2ccc3c(c2)OCCCO3)CC1 (stereo unspecified) | -6.6 | . | -3.0 | . | 0.8%
COC(=O)c1c(NC(=O)COc2ccc(C(C)C)cc2)sc2c1CCCC2 | . | -2.3% | 11.1 | . | .
NNC(=O)c1ccc2nc(-c3ccc(Br)cc3)cn2c1 | -3.0 | -0.8% | -14.1 | -7.2% | -7.2%
N#CCC(=O)N/N=C/c1coc2ccccc2c1=O | -86.1* | 45.2% | -26.9 | -1.4% | -9.7%
COc1ccc(S(=O)(=O)CC(=O)c2cc3cc(Br)ccc3oc2=O)cc1 | -75.2* | -6.1% | ? | ? | 2.5%
CC(C)=NNc1ncnc2nc[nH]c12 | -10.8 | -4.5% | 3.4 | . | -7.6%
O=C1NC(=O)/C(=C/c2cccc([N+](=O)[O-])c2)N1 | -29.7 | ? | -6.7 | 8.7% | i
O=C(N/N=C/c1cc(Cl)cc([N+](=O)[O-])c1O)c1cc(-c2ccccn2)nc2ccccc12 | -62.1* | -6.7% | -2.2 | 1.2% | -11.2%
